Laboratory results: PubChem BioAssay (NCI)
Compounds without any hit were thinned out: in the full panel of roughly 83,000, 20% have a hit.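 The endpoint reported here, percent growth, reads 100 for growth as untreated, 0 for no net growth and -100 for all cells dead.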 A number with no mark means an inactive call. Active and inactive are the calls of the source. The calls were made as follows: active = growth percent below 10; inactive = the rest.

How the values were obtained:
Test in all cases: NCI-60 one-dose screen, 48 h (100 = growth as untreated, 0 = no growth, -100 = all killed)
Conditions in all cases: 10 µM
[1] = tested on: NCI-H23 lung
[2] = tested on: NCI-H226 lung
[3] = tested on: NCI-H322M lung
[4] = tested on: HOP-62 NSCLC
[5] = tested on: NCI-H460 lung
[6] = tested on: HOP-92 NSCLC
[7] = tested on: NCI-H522 lung
[8] = tested on: A549/ATCC NSCLC
[9] = tested on: 786-0 renal
[10] = tested on: COLO 205 colon

SMILES	growth [1]	growth [2]	growth [3]	growth [4]	growth [5]	growth [6]	growth [7]	growth [8]	growth [9]	growth [10] [%]
CCOC(=O)c1cc2c(n1Cc1cc(OC)cc(OC)c1)-c1oncc1CC2	38.4%	30.5%	-1.31% (active)	58%	9.46% (active)	80%	4.32% (active)	29%	33.7%	
CC(C)OCc1cc(CN2CCN(c3cccc(Cl)c3)CC2)c(O)c2ncccc12	-44.8% (active)	1.5% (active)	-10.6% (active)	-0.196% (active)	0.361% (active)	-35.2% (active)	-26.2% (active)	-5.68% (active)	0.332% (active)	
CCN1CCOC1C(C)C (stereo not drawn)	102%	109%	103%	99.5%	107%	114%	97.1%	101%	94.2%	
CNC(=O)c1cc(Oc2ccc(NC(=O)Nc3ccc(Cl)c(OC4CCCCC4)c3)c(F)c2)ccn1	21.4%	48.4%	75.8%	70.5%	37.9%	36%	9.84% (active)	26.6%	90.4%	
Cc1cc(/C=C2\SC(=Nc3ccccc3)N(C3CCCC3)C2=O)c(C)n1-c1ccc(Cl)cc1	-19.8% (active)	-66.6% (active)	-55% (active)	-69.6% (active)	-57.4% (active)	-74.2% (active)	-66.8% (active)	-27.5% (active)	-85.1% (active)	
COc1cc(C(c2c[nH]c3ccccc23)N2CCCC2)ccc1OCc1ccccc1 (stereo not drawn)	82%	80.1%	72.7%	90.3%	98.9%	12.7%	71.1%	94.5%	87.4%	
Cc1cc(=O)oc2cc(OCc3cn(CC(O)CO)nn3)ccc12 (stereo not drawn)	94.1%	104%	109%	103%	111%	111%	107%	105%	111%	108
COc1ccccc1CNCCCN1C(=O)c2ccc3c4c(ccc(c24)C1=O)C(=O)N(CCCNCCNCCCN)C3=O	6.85% (active)	39.9%	27.9%	40.4%	6.29% (active)	66.3%	-0.0156% (active)	6.04% (active)	45.4%	
O=C(NCCCl)c1cc(Cl)cc(Cl)c1	103%	102%	98.2%	109%	113%	109%	92.8%	90.7%	102%	
Cc1ccccc1[P+](Cc1ccccc1)(c1ccccc1)c1ccccc1	9.83% (active)	39.5%	42.3%	32.3%	17.5%	-21.8% (active)	-15.8% (active)	19.7%	43.7%	
COc1cc(OC)cc(N2CCN(C(=O)Nc3nc4cc(F)ccc4nc3OC)CC2)c1	20.4%	43.3%	29.3%	34.7%	5% (active)	39.8%	-3.96% (active)	19.8%	15%	
N#C/C(=C/c1cc([N+](=O)[O-])ccc1Cl)C(N)=O	98.4%	94.4%	97.2%	94.8%	110%	87.8%	87.7%	106%	104%	
Cc1ccc(S(=O)(=O)Oc2ccccc2-c2ccccc2)cc1	47.2%	53.5%	47.9%	42%	9.27% (active)	33%	15%	42.4%	38.4%	
O=C(CSc1nnc(-c2ccc(Cl)cc2)o1)c1ccccc1	88.7%	96.3%	119%	91.1%	105%	107%	78.6%	73.2%	92.8%	
COc1ccc(-c2nnc(COc3ccc(NC(=O)Nc4ccccc4)cc3F)o2)cc1	92.4%	95.2%	90.1%	89.2%	84.4%	52.2%	52.5%	93.3%	79.1%	
COc1ccc(COC(=O)CC(C)C)cc1	93.1%	95.1%	101%	106%	108%	99%	79.1%	89.5%	94.4%	
CC(=O)CS(C)(=O)=O	102%	101%	113%	106%	114%	98.5%	93.7%	96.7%	106%	
COc1cc([C@@H]2c3cc4c(cc3[C@H](SC(=N)N)[C@H]3COC(=O)[C@H]23)OCO4)cc(OC)c1OC	13.7%	0.754% (active)	13%	51.4%	5.84% (active)	68.5%	-7.12% (active)	18.3%	10.3%	
COc1ccc2nc(-c3ccccc3)cc(C(C)=O)c2c1	89.8%	87.6%	84.7%	78.3%	99.1%	71.5%	80.9%	100%	95.8%	
COc1cc2c3c(cccc3c1)C(=O)N(CCN1CCCC1)C2=O	32.5%	0.818% (active)	13.6%	25.7%	-22% (active)	-8.44% (active)	-11% (active)	6.08% (active)	36.1%	
CCc1c(C)[nH]c(=O)c(C(N)=O)c1C#N	107%	117%	104%	96.7%	106%	109%	80.5%	89.4%	96.2%	
Nc1ccn([C@@H]2O[C@H](COP(=O)(O)O[C@@H]3C[C@H](n4cc(F)c(=O)[nH]c4=O)O[C@@H]3COP(=O)(O)O[C@@H]3C[C@H](n4cc(F)c(=O)[nH]c4=O)O[C@@H]3COP(=O)(O)O[C@@H]3C[C@H](n4cc(F)c(=O)[nH]c4=O)O[C@@H]3COP(=O)(O)O[C@@H]3C[C@H](n4cc(F)c(=O)[nH]c4=O)O[C@@H]3COP(=O)(O)O[C@@H]3C[C@H](n4cc(F)c(=O)[nH]c4=O)O[C@@H]3COP(=O)(O)O[C@@H]3C[C@H](n4cc(F)c(=O)[nH]c4=O)O[C@@H]3COP(=O)(O)O[C@@H]3C[C@H](n4cc(F)c(=O)[nH]c4=O)O[C@@H]3COP(=O)(O)O[C@@H]3C[C@H](n4cc(F)c(=O)[nH]c4=O)O[C@@H]3COP(=O)(O)O[C@@H]3C[C@H](n4cc(F)c(=O)[nH]c4=O)O[C@@H]3COP(=O)(O)O[C@@H]3C[C@H](n4cc(F)c(=O)[nH]c4=O)O[C@@H]3COP(=O)(O)OCCOCCOCCOCCOCCOCCO)[C@H](O)C2O)c(=O)n1 (stereo partly drawn)	33.2%	72.7%	83.5%	30%	6.31% (active)	71%	45%	11.7%	28.2%	
COc1ccc(-c2n/c(=C\c3c(O)[nH]c4ccccc34)cc3c2=Nc2ccccc2-3)cc1	33.8%	59.7%	96%	86.2%	9.63% (active)	42.1%	63.1%	37.4%	-31.3% (active)	
FC(F)(F)c1ccc(-c2nc(-c3nc4cc(Cl)c(Cl)cc4[nH]3)c3ccccn23)cc1	75.1%	55.2%	61.2%	64%	60.4%	37.9%	74.8%	62%	56.3%	
CCOC(=O)CSC(=S)SCC(=O)OCC	110%	106%	118%	105%	107%	108%	67.7%	99%	103%	
CCCCC(CC#N)(CCC)CCC	105%	109%	95.6%	116%	109%	99.7%	97.5%	94.4%	95.5%	
FC(F)(F)c1ccc(-c2cnc(Cl)nc2NCc2cc(C(F)(F)F)cc(C(F)(F)F)c2)cc1	1.54% (active)	7.69% (active)	37.8%	33.4%	3.48% (active)	-35.3% (active)	-4.24% (active)	15.8%	11.5%	
CCOC(=O)C(CCC1=NC(C)(C)CC(C)O1)C(=O)OCC (stereo not drawn)	77.7%	95.1%	137%	93.8%	51.5%	95.3%	62.5%	101%	107%	
